The values that follow come from PubChem BioAssay.

Results filed as inconclusive are left out. Active and inactive are the calls of the source.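 The calls were made as follows, unless noted: active = binding below the plate cutoff, the plate median minus 3 SD, with a reading above zero; inconclusive = below the plate cutoff but reading exactly zero; inactive = the rest.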

Assay [1] can be described thus: rapamycin-like changes in RPL19A-GFP expression – cell-based, S. cerevisiae, multiplex flow cytometry, primary screen (AID 1862; in the data active = percent of DMSO control GFP below about 86%;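 also: lower values mimic rapamycin by blocking the RPL19A rise seen in DMSO cells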). As to conditions: S. cerevisiae RPL19A-GFP strain, flow cytometry fluorescence, 3 h; at 10 µM; stronger effect = lower value. (In general: A flow cytometer gives signals particle by particle.)
Assay [2] is described as follows: TOR pathway GLN3 branch reporter MEP2-GFP changes – S. cerevisiae, multiplex flow cytometry, primary screen (AID 1867;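 active = GFP response, as percent of the DMSO control, above the screen-wide mean plus 3 SD, about 139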;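 also: median GFP channel fluorescence of barcode-gated MEP2-GFP cells measured by flow cytometry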). The note with it: S. cerevisiae MEP2-GFP strain, 3 h, at 10 µM, stronger effect = higher value, 100% means same as DMSO wells.
Assay [3] is described as follows: TOR pathway RTG branch CIT2 reporter changes – S. cerevisiae, GFP fusion, multiplex flow cytometry, primary screen (AID 1870;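 active = percent response above a set limit, the screen-wide mean plus 3 SD, cut at about 130% in these data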;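 also: barcoded CIT2-GFP strain pooled with four other GFP strains with rapamycin as positive control; median GFP fluorescence per well over plate mean of DMSO wells so 100% = DMSO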). The note with it: S. cerevisiae CIT2-GFP expression, 3 h, at 10 µM, stronger effect = higher value.
Assay [4] is described as follows: TOR pathway LAP4-GFP level changes – S. cerevisiae, multiplex flow cytometry, primary screen (AID 1873;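 active = GFP signal, as percent of the solvent control, above the screen mean plus 3 SD, about 149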). As to conditions: S. cerevisiae LAP4-GFP expression, 3 h, at 10 µM, stronger effect = higher value.
Assay [5] is described as follows: yeast AGP1-GFP level changes, GLN3 branch – cell-based, multiplex flow cytometry, S. cerevisiae, primary screen (AID 1887;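 active = GFP signal above the screen-wide mean plus 3 SD, that is over about 124.5% of the solvent control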;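 also: AGP1-GFP fusion strain of S. cerevisiae within a five-strain barcoded multiplex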). As to conditions: 3 h, at 10 µM, stronger effect = higher value.
The nature of assay [6]: reduced mouse 2C T cell binding to pMHC/ICAM-1 vesicles – MLPCN validation set, flow cytometry, LFA-1/ICAM-1 modulator project, pilot screen (AID 2523;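 active = response below a set limit, under 55% cells CD8-positive and vesicle-bound, and CD8 cells' 90th-percentile brightness under 279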;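 as to vesicle binding response: mean PE anti-B7-1 fluorescence of CD8+ cells relative to row control; 100% = QL9-loaded vesicles with DMSO vehicle in the same plate row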). As to conditions: 2C mouse CD8+ T cells, at 7 µM, stronger effect = lower value; double positive events: measured here: CD8+/vesicle+ event percentage.
The target of assay [7] is Integrin beta-1 (Homo sapiens) + Integrin alpha-4 (Homo sapiens) (UniProt P13612+P05556). The assay can be described thus: alpha4beta1 integrin LIBS antibody binding reduction – U937 cells, HUTS-21 mAb, flow cytometry, validation set, VLA-4 allosteric modulator project, pilot screen (AID 2674;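 active = inhibition above 50%, about 3 SD of the validation set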;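 also: antibody binding induced by the VLA-4 ligand LDV present at three times its Kd; 0% = LDV ligand with antibody and no compound and 100% = antibody without LDV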). The note with it: HUTS-21 LIBS mAb binding, at 6.7 µM, stronger effect = higher value, binding induced by LDV ligand.
Sequence of Integrin beta-1 (Homo sapiens) + Integrin alpha-4 (Homo sapiens) (P05556 whole entry, looked up): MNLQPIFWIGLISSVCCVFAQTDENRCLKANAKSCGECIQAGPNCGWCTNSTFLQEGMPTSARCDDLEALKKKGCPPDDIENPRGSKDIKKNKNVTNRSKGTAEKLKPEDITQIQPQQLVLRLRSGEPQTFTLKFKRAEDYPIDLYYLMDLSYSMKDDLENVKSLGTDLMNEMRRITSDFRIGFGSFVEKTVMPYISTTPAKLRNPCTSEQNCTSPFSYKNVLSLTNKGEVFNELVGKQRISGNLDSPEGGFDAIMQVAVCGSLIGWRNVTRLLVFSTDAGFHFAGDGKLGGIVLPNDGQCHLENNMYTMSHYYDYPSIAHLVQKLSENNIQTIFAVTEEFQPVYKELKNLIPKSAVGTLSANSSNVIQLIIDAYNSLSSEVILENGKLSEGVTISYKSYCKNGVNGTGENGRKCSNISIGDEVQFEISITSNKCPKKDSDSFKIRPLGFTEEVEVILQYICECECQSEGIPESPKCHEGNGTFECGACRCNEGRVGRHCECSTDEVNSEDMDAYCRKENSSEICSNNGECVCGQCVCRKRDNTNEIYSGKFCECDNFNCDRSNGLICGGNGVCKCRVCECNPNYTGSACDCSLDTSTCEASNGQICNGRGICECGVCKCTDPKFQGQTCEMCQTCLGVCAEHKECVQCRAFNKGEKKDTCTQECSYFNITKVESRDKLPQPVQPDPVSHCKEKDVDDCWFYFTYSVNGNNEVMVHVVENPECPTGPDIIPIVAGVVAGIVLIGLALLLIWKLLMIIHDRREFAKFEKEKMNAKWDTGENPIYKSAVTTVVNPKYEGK
Sequence of Integrin beta-1 (Homo sapiens) + Integrin alpha-4 (Homo sapiens) (P13612 whole entry, looked up): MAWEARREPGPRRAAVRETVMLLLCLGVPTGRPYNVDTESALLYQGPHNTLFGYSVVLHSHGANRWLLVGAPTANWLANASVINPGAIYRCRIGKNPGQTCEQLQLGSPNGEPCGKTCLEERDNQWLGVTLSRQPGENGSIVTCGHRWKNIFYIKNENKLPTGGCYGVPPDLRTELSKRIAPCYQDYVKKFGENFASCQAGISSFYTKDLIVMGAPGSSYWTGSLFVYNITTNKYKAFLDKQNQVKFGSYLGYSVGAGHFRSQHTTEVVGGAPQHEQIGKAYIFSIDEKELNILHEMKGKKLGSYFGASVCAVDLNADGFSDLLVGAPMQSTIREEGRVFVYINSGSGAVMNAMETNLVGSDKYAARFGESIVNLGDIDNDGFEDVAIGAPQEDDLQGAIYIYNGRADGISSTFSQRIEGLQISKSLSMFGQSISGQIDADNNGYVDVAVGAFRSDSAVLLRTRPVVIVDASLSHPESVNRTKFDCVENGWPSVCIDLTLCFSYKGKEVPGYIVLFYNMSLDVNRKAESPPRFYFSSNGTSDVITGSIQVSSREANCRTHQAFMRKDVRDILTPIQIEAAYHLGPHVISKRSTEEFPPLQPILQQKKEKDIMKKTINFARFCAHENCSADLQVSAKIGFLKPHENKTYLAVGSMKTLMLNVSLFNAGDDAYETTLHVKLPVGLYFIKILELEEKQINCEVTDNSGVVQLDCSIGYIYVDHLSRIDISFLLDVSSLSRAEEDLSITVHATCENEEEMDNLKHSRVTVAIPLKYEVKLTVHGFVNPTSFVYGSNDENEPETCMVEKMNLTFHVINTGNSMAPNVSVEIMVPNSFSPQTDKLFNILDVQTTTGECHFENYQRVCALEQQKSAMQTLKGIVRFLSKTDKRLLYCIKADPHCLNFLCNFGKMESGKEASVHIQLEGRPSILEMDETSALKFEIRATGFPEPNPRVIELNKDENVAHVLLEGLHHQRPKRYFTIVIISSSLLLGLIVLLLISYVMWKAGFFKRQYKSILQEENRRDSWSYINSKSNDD

The nature of assay [8]: calorie-restriction mimetic ROS inhibitors, yeast – validation compound set, pilot screen (AID 2706;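 active = superoxide response below 65% of plate, a cut near 3 SD across the whole screen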;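 also: yeast exposed to compound for one week at 30 degrees C before staining; 100% = mean of all compound wells on the same plate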). As to conditions: S. cerevisiae aging, superoxide DHE fluorescence; at 10 µM, stronger effect = lower value.
The target in assay [9] is Beta-adrenergic receptor kinase 1 (Homo sapiens) (UniProt P25098). The assay can be described thus: GRK2 binders displacing RNA aptamer, biochemical, validation, human GRK2, bead flow cytometry (AID 488806;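 active = aptamer binding inhibition above 30%, about 3 SD of noise from non-fluorescent compounds; inactive = inhibition at or below 30%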). As to conditions: bead-bound GRK2, FAM-aptamer displacement, at 10 µM, stronger effect = higher value.
Sequence of Beta-adrenergic receptor kinase 1 (Homo sapiens) (P25098 whole entry, looked up): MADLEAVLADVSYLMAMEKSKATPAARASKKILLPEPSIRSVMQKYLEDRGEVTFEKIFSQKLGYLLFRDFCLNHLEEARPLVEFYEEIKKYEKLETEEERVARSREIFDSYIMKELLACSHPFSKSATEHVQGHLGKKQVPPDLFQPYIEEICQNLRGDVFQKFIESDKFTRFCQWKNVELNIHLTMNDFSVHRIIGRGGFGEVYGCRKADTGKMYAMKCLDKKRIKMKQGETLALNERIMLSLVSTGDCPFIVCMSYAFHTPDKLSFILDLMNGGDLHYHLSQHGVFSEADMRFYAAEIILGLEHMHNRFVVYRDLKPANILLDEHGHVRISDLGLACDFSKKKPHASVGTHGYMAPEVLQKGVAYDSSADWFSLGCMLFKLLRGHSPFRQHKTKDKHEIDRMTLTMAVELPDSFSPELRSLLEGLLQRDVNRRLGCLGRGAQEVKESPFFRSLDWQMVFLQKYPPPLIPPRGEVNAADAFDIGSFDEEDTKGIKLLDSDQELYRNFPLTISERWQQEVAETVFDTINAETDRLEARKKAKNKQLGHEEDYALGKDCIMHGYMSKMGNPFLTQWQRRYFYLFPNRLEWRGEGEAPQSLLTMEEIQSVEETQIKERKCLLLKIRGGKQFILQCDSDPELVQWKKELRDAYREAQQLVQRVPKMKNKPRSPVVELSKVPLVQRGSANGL
The target in assay [10] is AP-2 complex subunit beta (Homo sapiens) (UniProt P63010). The assay can be described thus: beta-arrestin/AP2 interaction blockers – biochemical, validation set, GST-AP2 beads, flow cytometry, pilot screen (AID 504541;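 active = inhibition above 54%, about 3 SD of non-fluorescent compounds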;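 also: AP2 carries R879A mutation and is captured from E. coli lysate; bead-bound FITC arrestin peptide fluorescence measuring arrestin peptide binding to AP2; 0% = DMSO wells and 100% = excess unlabeled arrestin peptide control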). As to conditions: FITC arrestin peptide, at 10 µM, stronger effect = higher value, AP2 beta2 appendage fragment, R879A mutant.
Sequence of AP-2 complex subunit beta (Homo sapiens) (P63010 whole entry, looked up, the tested form may be a part, one chain of several): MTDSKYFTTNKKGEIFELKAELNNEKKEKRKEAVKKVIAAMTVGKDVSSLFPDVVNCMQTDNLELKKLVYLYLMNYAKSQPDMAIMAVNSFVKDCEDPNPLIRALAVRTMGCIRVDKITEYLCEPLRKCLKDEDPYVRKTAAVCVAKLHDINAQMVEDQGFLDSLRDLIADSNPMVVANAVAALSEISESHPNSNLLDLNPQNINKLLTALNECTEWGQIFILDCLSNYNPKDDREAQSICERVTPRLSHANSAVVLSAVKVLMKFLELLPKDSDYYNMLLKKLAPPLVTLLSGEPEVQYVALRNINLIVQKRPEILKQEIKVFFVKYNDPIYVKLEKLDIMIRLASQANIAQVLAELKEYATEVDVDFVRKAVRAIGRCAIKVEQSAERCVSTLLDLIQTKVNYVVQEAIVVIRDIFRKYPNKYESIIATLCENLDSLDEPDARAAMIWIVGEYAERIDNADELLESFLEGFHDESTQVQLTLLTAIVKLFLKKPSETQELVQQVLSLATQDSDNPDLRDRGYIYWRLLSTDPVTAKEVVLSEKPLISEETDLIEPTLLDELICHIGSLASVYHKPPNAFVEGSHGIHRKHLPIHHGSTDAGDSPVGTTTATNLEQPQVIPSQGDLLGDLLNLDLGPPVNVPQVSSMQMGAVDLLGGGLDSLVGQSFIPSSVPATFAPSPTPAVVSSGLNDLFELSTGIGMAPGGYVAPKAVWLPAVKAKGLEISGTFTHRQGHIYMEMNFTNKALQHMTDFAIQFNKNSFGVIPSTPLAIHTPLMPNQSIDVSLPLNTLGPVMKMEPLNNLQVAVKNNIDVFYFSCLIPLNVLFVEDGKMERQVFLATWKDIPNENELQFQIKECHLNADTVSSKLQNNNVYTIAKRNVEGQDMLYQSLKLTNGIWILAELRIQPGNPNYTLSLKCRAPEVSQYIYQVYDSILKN
The nature of assay [11]: cytosolic pH regulators acting via V-ATPase – S. cerevisiae, pHLuorin, HTS validation (AID 504600; in the data active = response above about 15%;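 also: plate controls were DMSO for no effect and reference compound for full effect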). As to conditions: V-ATPase proton transport, at 10 µM, stronger effect = higher value.
In assay [12] the test system is anti-desmoglein-3 scFv antibody binding to human DSG3. The assay can be described thus: blockers of pathogenic pemphigus antibody–desmoglein-3 binding – biochemical, validation compound set, bead-based, flow cytometry, pilot screen (AID 588368).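 Also: signal is the median channel fluorescence of bead-bound GFP antibody.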 The note with it: Protein G beads, DSG3-Fc, scFv-GFP binding, at 10 µM, stronger effect = lower value.
Assay [13] in a line: Nile Red efflux blockade in pump-expressing yeast – validation compound set, multiplex, phenotypic, pilot screen (AID 588506;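 active = efflux inhibition above 0.42, the validation set average plus 4 SD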;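 also: Nile Red retained in cells so higher fluorescence means more efflux inhibition; 0 = negative control wells and 1 = enniatin B 25 µM full block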). The note with it: S. cerevisiae pump-expressing triplex, Nile Red efflux flow cytometry; at 10 µM; stronger effect = higher value; the pumps come from Candida albicans.
The target of assay [14] is ATP-binding cassette sub-family B member 6 (Homo sapiens) (UniProt Q9NP58). The assay can be described thus: blockers of ABCB6-driven porphyrin uptake – K562-ABCB6 cells, flow cytometry, validation set, pilot screen (AID 588550;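 active = inhibition above the screen-wide mean plus 3 SD, about 51%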;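 also: 0% = DMSO wells and 100% = benzethonium chloride 70 µM positive control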). As to conditions: K562-ABCB6 porphyrin accumulation, 1 h, at 10 µM, stronger effect = higher value.
Sequence of ATP-binding cassette sub-family B member 6 (Homo sapiens) (Q9NP58 whole entry, looked up): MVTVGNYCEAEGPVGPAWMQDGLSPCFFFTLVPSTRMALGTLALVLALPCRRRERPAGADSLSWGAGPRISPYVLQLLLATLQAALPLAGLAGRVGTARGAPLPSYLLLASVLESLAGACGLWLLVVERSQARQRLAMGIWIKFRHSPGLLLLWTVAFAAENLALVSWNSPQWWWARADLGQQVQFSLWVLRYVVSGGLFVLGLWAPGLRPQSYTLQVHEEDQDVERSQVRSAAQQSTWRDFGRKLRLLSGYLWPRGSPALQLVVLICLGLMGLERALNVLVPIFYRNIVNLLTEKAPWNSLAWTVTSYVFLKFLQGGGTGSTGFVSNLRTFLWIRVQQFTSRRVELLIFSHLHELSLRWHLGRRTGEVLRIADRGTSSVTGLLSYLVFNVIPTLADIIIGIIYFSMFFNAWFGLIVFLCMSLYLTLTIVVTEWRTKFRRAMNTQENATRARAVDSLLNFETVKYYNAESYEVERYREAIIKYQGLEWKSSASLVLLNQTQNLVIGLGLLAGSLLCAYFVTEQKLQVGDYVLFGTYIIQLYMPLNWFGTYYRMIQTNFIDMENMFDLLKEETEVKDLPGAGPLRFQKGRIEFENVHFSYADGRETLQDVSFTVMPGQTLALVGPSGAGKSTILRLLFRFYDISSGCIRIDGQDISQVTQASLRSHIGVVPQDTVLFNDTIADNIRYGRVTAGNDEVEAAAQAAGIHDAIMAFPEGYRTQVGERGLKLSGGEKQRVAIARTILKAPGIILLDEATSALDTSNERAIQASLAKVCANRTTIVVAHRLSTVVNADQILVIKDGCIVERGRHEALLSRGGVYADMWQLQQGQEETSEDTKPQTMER
Assay [15] in a line: AML differentiation inducers, ER-HoxA9 marrow cells – cell-based, GFP/MAC1 double positive, flow cytometry, validation set, primary screen (AID 588685;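 active = differentiation response of at least 50%, scaled between solvent and reference control, from cells with both markers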;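 also: compound exposure lasts four days before antibody staining and flow analysis; 0% = DMSO wells and 100% = 5 µM fulvestrant positive control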). As to conditions: stronger effect = higher value, normalized: vehicle 0, fulvestrant 100.

For orientation: inhibition means the drop in the measured response relative to a control, in per cent. Regarding `O=C(c1ccc(-c2ccccc2)c(F)c1)C1CCCN(C(=O)c2cncs2)C1` (stereo not given), the percent of DMSO control GFP in assay [1] was 100% (inactive). Further, the GFP response vs DMSO is 103% (inactive) in assay [2] and 108% (inactive) in [4]. Also, the percent response of DMSO control in [3] is 95.9% (inactive). Moreover, the GFP response, % of DMSO in assay [5] was 91.8% (inactive). In [6], this compound displayed a double positive events of 49.8%. Further, the vesicle binding response in assay [6] is 157% (inactive). Also, the inhibition in assay [7] was 11.9% (inactive); in [10], -11% (inactive); in assay [14], 9% (inactive). Moreover, the superoxide response (% of plate) in assay [8] was 132% (inactive). The aptamer binding inhibition in [9] was 7% (inactive). For the same compound, the response in assay [11] is 13.7% (inactive). Further, the binding (% of control) in [12] is 101% (inactive). Also, the efflux inhibition (fraction of control) in [13] was -0.47 (inactive). Moreover, the differentiation response in assay [15] was -14.7% (inactive).

`CCOC(=O)C1=C(N)Oc2c(oc(CO)cc2=O)C1c1ccc(F)c(F)c1` (stereo not given): the percent of DMSO control GFP in assay [1] was 99.1% (inactive). The figures for the GFP response vs DMSO in [2] and in assay [4] were 101% (inactive) and 94.3% (inactive), respectively. Moreover, in assay [3], the percent response of DMSO control was 99.8% (inactive). Further, in [5], the GFP response, % of DMSO was 97.3% (inactive). For the same compound, the double positive events in assay [6] stood at 56.7%. In assay [6], the vesicle binding response was 213% (inactive). Besides, the inhibition in assay [7] was 9.09% (inactive); in assay [10], 42.8% (inactive); in [14], 2% (inactive). The superoxide response (% of plate) in assay [8] is 98% (inactive). Also, in assay [9], the aptamer binding inhibition was 1% (inactive). The response in assay [11] was -11.2% (inactive). Also, in assay [12], the binding (% of control) was 104% (inactive). Besides, the efflux inhibition (fraction of control) in [13] was 0.03 (inactive). The differentiation response in assay [15] is -18% (inactive).

As to `COc1cccc(CN2CCN(C(=O)c3ccc(-c4ccccc4)cc3)CC2)c1`, the percent of DMSO control GFP in [1] was 99.1% (inactive). Moreover, the GFP response vs DMSO was 103% (inactive) in assay [2] and 113% (inactive) in assay [4]. Besides, the percent response of DMSO control in [3] was 103% (inactive). In addition, in assay [5], the GFP response, % of DMSO is 98.8% (inactive). In assay [6], this compound gave a double positive events of 52.5%. Besides, the vesicle binding response in [6] is 189% (inactive). Also, the inhibition in assay [7] was -6.77% (inactive); in [10] it was -7.96% (inactive); in assay [14] it was 7% (inactive). The superoxide response (% of plate) in assay [8] was 87.9% (inactive). In addition, in assay [9], the aptamer binding inhibition is 2% (inactive). In [11], the response was 5.01% (inactive). The binding (% of control) in assay [12] is 99.5% (inactive). Further, the efflux inhibition (fraction of control) in assay [13] was 0.22 (inactive). In addition, the differentiation response in assay [15] is 4.64% (inactive).

`Clc1ccccc1CN1CCc2sccc2C1`: the percent of DMSO control GFP in assay [1] was 100% (inactive). Moreover, the GFP response vs DMSO is 104% (inactive) in assay [2] and 118% (inactive) in assay [4]. The percent response of DMSO control in assay [3] is 99.6% (inactive). In addition, in assay [5], the GFP response, % of DMSO is 119% (inactive). The compound also showed a double positive events in [6] of 64.6%. In assay [6], the vesicle binding response is 233% (inactive). Besides, the inhibition in [7] is 6.55% (inactive); in assay [10], 59.3% (active); in assay [14], 0% (inactive). For the same compound, the superoxide response (% of plate) in assay [8] is 87.2% (inactive). In addition, in [9], the aptamer binding inhibition was -1% (inactive). Also, in [11], the response was 0.39% (inactive). Further, the binding (% of control) in assay [12] was 102% (inactive). Moreover, in assay [13], the efflux inhibition (fraction of control) was 0 (inactive). In addition, the differentiation response in [15] was -4.99% (inactive).

As to `O=C(c1ccc(F)cc1)[C@@H]1[C@@H](C(=O)c2ccccc2)[C@@]2(C(=O)Nc3ccccc32)[C@H]2c3ccccc3C=CN12`, in [1], the percent of DMSO control GFP is 102% (inactive). The GFP response vs DMSO in assay [2] was 93.8% (inactive); in [4] it was 102% (inactive). In assay [3], the percent response of DMSO control is 106% (inactive). Also, the GFP response, % of DMSO in assay [5] is 102% (inactive). The same compound gave a double positive events in assay [6] of 43.2%. In [6], the vesicle binding response is 172% (inactive). Also, the inhibition in assay [7] is -183% (inactive); in assay [10], -24.7% (inactive); in [14] it was 3% (inactive). Besides, the superoxide response (% of plate) in assay [8] is 121% (inactive). For the same compound, the aptamer binding inhibition in assay [9] is -3% (inactive). Also, the response in assay [11] is 2.83% (inactive). Further, the binding (% of control) in assay [12] is 100% (inactive). Besides, the efflux inhibition (fraction of control) in assay [13] was 0.03 (inactive). Also, the differentiation response in assay [15] is -19.6% (inactive).
